Compounds with a hit are over-represented: about 4.8% of the library has one in this group of screens.
DAX1 inh-1: inhibits human nuclear receptor DAX1 | HEK293 Gal4-DAX1 luciferase reporter, luminescence | inhibition, % at 6.75 µM | 340,000 tested, 0.99% active;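 active = inhibition above the mean over all tested compounds plus 3 SD, cut at about 4.2% in these data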;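 also: 0% = DAX1-transfected cells with DMSO and 100% = empty-vector control cells with DMSO; inhibition shows as a rise in luminescence from relieved DAX1 repression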
Target sequence (P51843 207-470 limits assumed): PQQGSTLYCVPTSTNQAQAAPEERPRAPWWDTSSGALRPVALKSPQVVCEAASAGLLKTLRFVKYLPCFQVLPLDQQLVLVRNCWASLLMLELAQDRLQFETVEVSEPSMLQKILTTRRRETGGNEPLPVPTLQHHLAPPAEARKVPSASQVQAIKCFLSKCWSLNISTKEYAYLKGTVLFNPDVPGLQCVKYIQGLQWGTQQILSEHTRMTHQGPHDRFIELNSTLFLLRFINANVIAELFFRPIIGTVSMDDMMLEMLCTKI
ssDAF-12 act: activates DAF-12 receptor from parasite S. stercoralis; HEK293 ssDAF-12/GRIP1 lit1-tk-luc reporter, luminescence; % of 3 µM dafachronic acid response; activation, % at 6.8 µM; 370,000 tested, 1% active; AID 652126;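 active = activation above the mean over all tested compounds plus 3 SD, cut at about 0.9% in these data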;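 also: 0% = DMSO-only wells and 100% = 3 µM delta7-dafachronic acid wells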
hgDAF12 agonist: activates the H. glycines DAF-12 receptor ligand-binding domain | 370,000 tested, 1.8% active | HEK293 GAL4-hgDAF12 UAS-luciferase reporter, agonist luminescence; normalized to butyrate control | activation, % at 6.8 µM;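 active = activation above a cutoff set at the mean of all screened compounds plus 3 SD, cut at about 10% in these data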;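 also: 0% = DMSO wells and 100% = sodium butyrate wells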
hcDAF-12 act: activators of H. contortus DAF-12 nuclear receptor | HEK293 hcDAF-12 lit1-tk-luc reporter, luminescence; 0% DMSO, 100% Δ7-dafachronic acid | activation, % at 6.8 µM | 370,000 tested, 1.4% active;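 active = activation above the mean of all tested compounds plus 3 SD, cut at about 5.5% in these data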;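 also: 100% = response to 3 µM Δ7-dafachronic acid high control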
DAX1 inh-2: blocks DAX1 repression of SF-1 activated StAR promoter; HEK293T StAR-luciferase reporter, SF-1/DAX-1 repression relief; 370,000 tested, 1.1% active; inhibition, % at 6.8 µM; AID 652010;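 active = inhibition above the mean over all tested compounds plus 3 SD, cut at about 3.6% in these data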;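 also: 0% = DAX-1 cells with DMSO and 100% = cells lacking DAX-1 with DMSO; higher inhibition means more luminescence from relief of DAX-1 repression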
Rev-erbA mod: modulators of human Rev-erb alpha DNA binding | P20393 | activity, % at 10 µM | Rev-erbα–FITC-DNA binding, fluorescence polarization, 90 min | AID 1259318 | 370,000 tested, 0.79% active;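 active = activity above about 14%, limit read from the data; passing the limit was not always enough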;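 also: 0% = DMSO wells with 35 nM protein and 100% = DMSO wells with 750 nM protein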
DAX1 conf: NR0B1 (human) inhibition, confirmation; 2,400 tested, 87% active; HEK293T StAR-promoter luciferase reporter, SF-1/DAX-1 repression; AID 652134; inhibition, % at 6.8 µM; shares compounds with DAX1 inh-2;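 active = inhibition above the average of every tested compound plus 3 SD, cut at about 3.8% in these data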;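 also: 0% = DAX-1 cells with DMSO and 100% = no DAX-1 control cells with DMSO; active compounds raise luminescence by relieving repression of the StAR reporter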
Target sequence (P51843 whole entry, looked up): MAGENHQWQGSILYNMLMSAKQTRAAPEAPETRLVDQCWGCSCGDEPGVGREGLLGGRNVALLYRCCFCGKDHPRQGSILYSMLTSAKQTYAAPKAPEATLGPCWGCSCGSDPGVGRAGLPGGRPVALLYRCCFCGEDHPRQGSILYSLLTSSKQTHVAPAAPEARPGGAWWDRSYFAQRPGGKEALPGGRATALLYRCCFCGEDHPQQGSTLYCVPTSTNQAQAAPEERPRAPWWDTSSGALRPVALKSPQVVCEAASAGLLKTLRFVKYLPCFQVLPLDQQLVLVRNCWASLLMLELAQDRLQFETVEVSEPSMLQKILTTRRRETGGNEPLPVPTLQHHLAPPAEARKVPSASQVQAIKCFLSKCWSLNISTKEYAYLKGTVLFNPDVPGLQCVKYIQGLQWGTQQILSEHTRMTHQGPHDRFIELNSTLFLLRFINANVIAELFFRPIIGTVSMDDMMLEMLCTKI
SF1 mutant ctr: nonselective inhibitor or artifact in SF-1 mutant DAX1 counter-screen; 2,400 tested, 78% active; inhibition, % at 6.8 µM; shares compounds with DAX1 inh-2; HEK293 StAR-luciferase, SF-1 AF2 mutant, luminescence;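 active = inhibition above the mean of all tested compounds plus 3 SD, cut at about 3% in these data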;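 also: 0% = DAX-1 transfected cells with DMSO and 100% = cells without DAX-1 with DMSO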
LXR ag: activates human LXR-beta, counter-screen for hcDAF-12 agonists; activation, % at 6.8 µM; 3,400 tested, under 10 active; AID 743027; HEK293 Gal4-LXR tk-luc reporter, luminescence, 24 h; normalized: DMSO 0%, positive control 100%; shares compounds with hcDAF-12 act;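 active = mean percent activation of the reporter above a cutoff set as the average over tested compounds plus their standard deviation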
hcDAF12 conf: confirmation of H. contortus DAF-12 agonists; shares compounds with hcDAF-12 act; HEK293 hcDAF-12 lit1-tk-luc reporter, luminescence; % of Δ7-dafachronic acid response; activation, % at 6.8 µM; 3,400 tested, 61% active; AID 743032;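 active = mean activation across triplicate tests above the threshold derived from the earlier primary screen, cut at about 5.5% in these data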;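 also: 0% = DMSO only wells and 100% = 3 µM Δ7-dafachronic acid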
* = called active by the depositor; x = not tested or not shown.

SMILES	DAX1 inh-1	ssDAF-12 act	hgDAF12 agonist	hcDAF-12 act	DAX1 inh-2	Rev-erbA mod	DAX1 conf	SF1 mutant ctr	LXR ag	hcDAF12 conf
CC1CCN(C(=O)c2cc3c(ccc4ccccc43)o2)CC1	-0.7	0.5	12.0*	9.1*	19.0*	-1.2	10.3*	4.3*	1.9	6.5*
Cc1ccc(-c2nnc(Nc3ccccc3)o2)cc1	-4.7	-0.2	6.2	8.0*	5.5*	-3.3	19.0*	8.6*	1.6	6.5*
COc1ccc(OCCSc2ncccn2)cc1	2.0	-0.6	12.3*	6.9*	4.8*	0.8	11.2*	7.8*	1.1	6.6*
C=CCN1C(=O)/C(=C/c2ccc(OC)cc2)S/C1=N/c1nccs1	0.1	-1.9	0.5	-0.3	-0.2	-4.2	x	x	x	x
COc1cc(/C=C/C(=O)c2c(O)cc(C)oc2=O)cc(OC)c1O	0.6	-0.4	-1.5	-0.6	-0.4	-5.1	x	x	x	x
CCCn1c(SCc2nc3ccccc3s2)n[nH]c1=O	2.0	1.5*	11.2*	12.0*	4.8*	-6.3	8.4*	5.0*	1.1	10.8*
N/C(=N\C(=S)Nc1ccc2c(c1)OCO2)c1ccccc1	x	1.7*	20.9*	6.8*	21.4*	-6.5	14.3*	8.8*	2.1	10.1*
Cc1ccnc(NC(=O)c2sc3ccccc3c2Cl)c1	0.6	0.4	16.2*	8.7*	8.0*	12.0	6.9*	2.1	1.2	10.0*
CCN(CC)CCCNC(=O)CSc1nc2cccnc2n1C	x	0.2	3.8	1.8	0.6	-6.5	x	x	x	x
CNc1ccc(C=C2C=Cc3ccccc32)cc1	4.7*	0.9	14.9*	9.1*	7.3*	-4.7	16.8*	7.2*	1.8	10.9*
CN(C(=O)CSc1nnc(-c2cccs2)n1N)c1ccccc1	0.2	-1.0	-0.9	0.4	0.0	-3.8	x	x	x	x
O=C(c1c(Cl)nc2sccn12)N(C(=O)c1c(Cl)nc2sccn12)c1ccc(Cl)cn1	1.9	1.2*	8.5	7.9*	5.4*	-0.3	10.9*	3.0*	1.2	11.0*
COC(=O)c1cc2c(ccn2-c2ccc(F)cc2)n1Cc1ccc(OC)cc1	0.4	-0.3	4.7	-2.5	-0.1	6.4	x	x	x	x
Cc1ccc(Cn2cc(CN3[C@@H](Cc4ccccc4)COc4cc(Br)ccc4S3(=O)=O)nn2)cc1	x	-0.2	-4.2	-2.3	0.4	8.1	x	x	x	x
OC(c1ccccc1)(c1ccccc1)C1CCN(CCCOc2ccc(C(F)(F)F)cc2)CC1	x	-1.3	1.5	-0.7	1.1	1.8	x	x	x	x
CCc1ccc(NC(=O)c2cnn3ccccc23)cc1	-4.0	0.6	4.7	11.6*	5.5*	-4.7	6.1*	1.4	1.7	19.2*
N/C(=N\OC(=O)/C=C/c1ccc(Br)cc1)c1ccccn1	-0.4	2.2*	12.3*	8.0*	4.7*	7.8	9.3*	7.0*	1.1	8.3*
COc1ccc2oc(=Nc3ccccc3)c(-c3nc4ccccc4[nH]3)cc2c1	1.4	3.8*	21.0*	22.4*	5.0*	0.3	3.7*	1.7	0.8	8.0*
COc1ccc(NC(=O)c2cc3ccccn3n2)cc1	0.7	-0.1	8.8	9.2*	7.9*	4.3	14.6*	5.8*	1.3	5.8*
CCOC(=O)C1=C(C(=O)OCC)C2N(Cc3ccc(Br)cc3)c3ccccc3[C@@]23C[C@@H](C(=O)OC)N(S(=O)(=O)c2ccc(F)cc2)C3=N1 (stereo not given in full)	x	-1.5	1.6	0.6	0.5	0.8	x	x	x	x
O=C(O)c1ccc(N/N=C/c2ccc(-c3ccccc3)cc2)cc1	5.5*	1.3*	12.6*	7.6*	7.7*	7.0	19.3*	8.5*	1.2	6.2*
Cc1ccc(C(=O)Nc2nccs2)cc1	2.1	2.4*	12.3*	12.3*	6.6*	-2.8	10.0*	6.4*	1.2	13.9*
CCCCN(C(=O)CSc1nn(-c2ccc(F)cc2)c(=S)s1)c1c(N)n(CCCC)c(=O)[nH]c1=O	-0.9	-1.3	-2.1	-0.3	-0.7	-5.3	x	x	x	x
Cc1cc(=O)oc2cc(NC(=O)CCC(=O)O)ccc12	0.2	-1.3	-1.1	-1.9	0.0	-2.6	x	x	x	x
CCC(=O)OCCCN1CCC2(CCC(c3ccccc3)CC2)C1=O (stereo not given)	x	-1.2	-0.9	5.0	-0.5	-0.7	x	x	x	x
SMILES	DAX1 inh-1	ssDAF-12 act	hgDAF12 agonist	hcDAF-12 act	DAX1 inh-2	Rev-erbA mod	DAX1 conf	SF1 mutant ctr	LXR ag	hcDAF12 conf
Cc1ccsc1/C=N/Nc1cccc(C(=O)O)c1	-8.1	0.6	16.9*	10.1*	10.8*	-1.9	19.4*	11.3*	2.2	19.5*
CCCC(=O)N1CCC1(C)C(=O)Nc1ccc(C)cc1 (stereo not given)	x	-1.1	1.2	-0.3	0.8	1.1	x	x	x	x
CCCC1CCC2(CCCN2CCOC(=O)Nc2ccc(Br)cc2)CC1 (stereo not given)	x	-1.4	2.0	1.9	x	-1.6	x	x	x	x
Cc1cnc(NC(=O)c2sc3ccccc3c2Cl)s1	1.8	3.1*	30.2*	17.2*	5.4*	2.2	6.4*	2.3	1.6	16.8*
Cc1cc(C(=O)NC2CCC(C)CC2)c(C)o1 (stereo not given)	3.1	0.2	8.4	12.6*	7.5*	-0.9	13.5*	6.7*	1.0	7.7*
CCC1CSC(=Nc2ccc(C)cc2)N1C(=O)CN1C(=O)NC2(CCCC2)C1=O (stereo not given)	0.2	-0.2	12.7*	8.4*	10.4*	4.4	9.1*	2.8	1.2	6.3*
CSc1ccc(/C=C/c2ccc3cccc(O)c3n2)cc1	0.1	3.2*	33.7*	21.5*	5.0*	-1.1	15.8*	7.1*	1.7	11.1*
COc1ccc(N=Nc2cc(C)ccc2O)cc1	1.2	0.2	25.1*	7.1*	5.0*	4.7	15.5*	6.2*	2.1	7.3*
CCC(CC)c1nnc(NC(=O)c2ccc3ccccc3n2)s1	2.3	2.1*	9.9	10.8*	4.6*	0.0	10.2*	6.8*	0.9	11.1*
COC(=O)C1=C(C)N(Cc2ccccc2C(F)(F)F)C(=NCc2cccc(C(F)(F)F)c2)NC1c1ccc(F)cc1 (stereo not given)	x	-1.3	3.6	1.7	-0.9	-6.6	x	x	x	x
COc1cccc(CN(C)C(=O)[C@H]2O[C@@H](n3cnc4c(=O)[nH]c(N)nc43)[C@H](O)[C@@H]2O)c1	x	-1.0	0.5	-0.3	-1.0	1.0	x	x	x	x

Screens: PubChem BioAssay, several laboratories
